Hsp70 act – transcriptional activators of Hsp70; HeLa Hsp70 promoter luciferase reporter, luminescence; scaled: vehicle 0, proteasome-inhibitor control 100%; activation, % at 10 µM; 200,000 tested, 0.04% active; AID 1203;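 active = activation above the mean across all tested compounds plus 3 SD, cutoff set per campaign, cut at about 5.5% in these data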;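 also: 100% = MG132 at 30 µM as the positive control and 0% = DMSO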
CHOP inhibitor – blocks CHOP induction under ER stress; CHO-K1 CHOP-promoter luciferase, tunicamycin-induced, 15-18 h; AID 2732; inhibition, % at 10 µM; 220,000 tested, 3.8% active;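 active = compounds that reduced the stress-induced luciferase reporter signal by more than about 70% of percent inhibition, limit read from the data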;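 also: 0% = tunicamycin plus vehicle and 100% = wells without tunicamycin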
S1P4 ag – agonists of human S1P4 receptor; O95977; S1P4-expressing cell line, agonist reporter assay; activation, % at 4.98 µM; 220,000 tested, 0.35% active; AID 1509; in the data active = activation above about 11%;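 also: 0% = DMSO vehicle and 100% = reference agonist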
Target sequence (O95977 whole entry, looked up): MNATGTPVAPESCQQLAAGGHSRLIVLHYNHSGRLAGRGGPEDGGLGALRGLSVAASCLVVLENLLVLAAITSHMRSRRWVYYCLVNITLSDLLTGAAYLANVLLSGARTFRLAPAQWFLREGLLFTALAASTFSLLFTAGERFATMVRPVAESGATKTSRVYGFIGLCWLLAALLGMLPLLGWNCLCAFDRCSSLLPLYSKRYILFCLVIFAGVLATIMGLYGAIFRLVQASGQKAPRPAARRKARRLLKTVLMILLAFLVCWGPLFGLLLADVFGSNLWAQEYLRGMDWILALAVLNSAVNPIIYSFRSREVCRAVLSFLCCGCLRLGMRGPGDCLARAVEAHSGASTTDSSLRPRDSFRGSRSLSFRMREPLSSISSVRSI
S1P4 antag – antagonists of human S1P4 receptor; O95977; S1P4-expressing cells, antagonist mode, reporter read-out; inhibition, % at 4.98 µM; 220,000 tested, 0.26% active; in the data active = inhibition above about 29%;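 also: 0% = wells stimulated with agonist and 100% = vehicle wells without agonist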
* = called active by the depositor; . = no result shown. Most compounds without a hit are left out; they make up all but 4.2% or so of the library.

SMILES	Hsp70 act	CHOP inhibitor	S1P4 ag	S1P4 antag
CC(=O)n1cc(Nc2ccc([N+](=O)[O-])cc2)c2ccccc21	0	11	1	1
CC1=CC(C)(C)Nc2ccc(OC(=O)c3cccnc3)cc21	0	-359	0	26
OCCN1CCN(C2Cc3cc(Cl)ccc3Sc3ccc(Cl)cc32)CC1 (stereo unspecified) (tested in a mixture with another compound)	0	75*	3	-18
NNc1nc2c(-c3ccc(F)cc3)nnn2c2ccccc12	0	10	1	2
O=c1c2cc(N3CCOCC3)ccc2[nH]c(=S)n1Cc1ccc(Cl)cc1	0	70*	-2	11
O=C(Nc1ccc(Cl)cc1)Nc1cccc(C(=O)O)c1	0	79*	2	1
COC(=O)c1ccc(NC(=O)CSc2nnc(-c3ccccc3)n2C)cc1	0	3	-1	-12
Cc1ccc(C(OC(=O)c2ccco2)C(=O)NC2CCCCC2)cc1 (stereo unspecified)	0	11	0	-12
CCCCNc1c2c3c(cccc3n(C)c1=O)C(=O)c1ccccc1-2	0	82*	2	18
Cc1ccc(C(C)C)c(OCC(=O)OCc2c(C)noc2C)c1	0	83*	0	-6
CCCCCN1C=CC(=C2C(=O)c3ccccc3C2=O)C=C1	-1	98*	1	-21
Cc1ccccc1NC(=O)Cn1cnc2c(oc3nc4c(cc32)COC(C)(C)C4)c1=O	0	-14	2	-11
CCOC(=O)c1cc(-c2ccc(N)cc2)sc1N	0	36	0	7
CC(=O)Nc1ccc(NC(=O)C/C(C)=N/NC(=O)C(=O)Nc2ccc(C)c(Cl)c2)cc1	.	87*	1	16
Nc1nc(Nc2ccc(Cl)cc2)nc(NCc2ccco2)c1[N+](=O)[O-]	.	86*	0	8
O=C(NCC1CCCO1)C(c1ccncc1)N(Cc1cccs1)C(=O)CN1C(=O)c2ccccc2S1(=O)=O (stereo unspecified)	0	-1	2	-20
CCCNS(=O)(=O)c1ccc(Oc2ncc(C(F)(F)F)cc2Cl)cc1	0	74*	1	2
O=C(Nc1ccccc1N1CCN(C(=O)c2ccc(Cl)cc2)CC1)c1cc2ccccc2o1	0	-15	0	-2
Cc1cc(C)c2ccc3c(C)c(C)n(C)c3c2n1	0	-19	3	12
COC(=O)c1cc(Cl)c(NC(=O)/C=C/c2ccc(Cl)cc2Cl)cc1OC	-1	84*	2	-11
COc1ccc(C(=O)C2CCCN(Cc3sc(N4CCCC4)nc3Cl)C2)c(OC)c1 (stereo unspecified)	0	19	1	-4
Cc1ccccc1-c1nc(P(=O)(c2ccccc2)c2ccccc2)c(N2CCOCC2)o1	.	11	1	-6
Cc1cc(C(=O)N2CCc3c([nH]c4ccccc34)C2c2cccc(Cl)c2)nn1C (stereo unspecified)	0	92*	1	18
COc1cccc(/C=N/NC(=O)c2ccc([N+](=O)[O-])cc2Cl)c1O	0	70*	-1	-4
CCOC(=O)c1c(C)[nH]c(N=Nc2ccc(C)cc2)c1C	1	91*	-1	3
SMILES	Hsp70 act	CHOP inhibitor	S1P4 ag	S1P4 antag
Cc1cccc(N(CC(O)CON=C2c3ccccc3-c3ccccc32)S(C)(=O)=O)c1 (stereo unspecified)	0	70*	2	10
Cc1nc(NC(=O)CC(C)C)sc1-c1csc(Nc2ccc(Cl)cc2)n1	0	71*	-4	9
N#CCn1c(CCl)nc2ccccc2c1=O	0	-27	2	4
COc1ccc(C2(C(=O)Nc3ccc(S(N)(=O)=O)cc3)CCCC2)cc1	-1	3	1	19
Cc1cc2cc(CNC(=S)Nc3ccc(OC(F)F)cc3)ccc2[nH]1	0	33	2	0
Cc1ccc(S(=O)(=O)c2c(C)nn(C(C)(C)C)c2OC(=O)c2cccs2)cc1	0	72*	-4	8
CCOc1cc(/C=N/NC(=O)c2cc(C)[nH]n2)ccc1OC(=O)c1ccc([N+](=O)[O-])cc1	0	79*	-2	-11
CCOC(=O)c1c(-c2ccc(F)cc2)csc1NC(=O)C1CCCO1 (stereo unspecified)	0	75*	1	-7
O=c1cc(-c2ccc(Cl)cc2)oc(=O)[nH]1	.	7	0	14
Cc1ccccc1CNC(=O)Nc1cccs1	0	3	1	-3
c1cc(Nc2ncnc3sc4c(c23)CCC4)ccn1	0	6	2	-2
O=C(/C=C/c1ccccc1)/C=C/c1ccccc1	0	98*	1	8
CC(=O)N(C(C)=O)N1C(=O)/C(=C/c2ccc(Cl)cc2)SC1=S	0	91*	1	2
CCc1cccc(NC(=O)CCS(=O)(=O)c2cccc3nonc23)c1	0	83*	1	-23
CCOC(=O)c1c(N)sc2c1CCC(CC)C2 (stereo unspecified)	0	77*	3	12
COc1ccc(Cn2c(O)c(C=Nc3ccc(O)cc3)c3ccccc3c2=O)cc1	0	85*	1	-24
CCCCSc1nc(C)cc(SCC(=O)N/N=C/c2cccc(OC)c2O)n1	0	75*	2	-3
CCOC(=O)c1cnc(SCC(=O)Nc2cc(OC)cc(OC)c2)nc1N	0	76*	1	-33
COc1c(F)c(F)c(C(=O)Nc2ccc(N3CCN(Cc4ccccc4)CC3)cc2)c(F)c1F	0	88*	-1	3
COCCNC(=O)c1cnn2c1NC(c1ccco1)CC2C(F)(F)F (stereo unspecified)	0	-4	0	-6
O=S(=O)(c1ccccc1)N1CCN=C1SCc1ccc(Cl)cc1	0	46	0	10
O=C1CC(c2ccc(O)cc2)Oc2cc(O)cc(O)c21 (stereo unspecified)	0	14	1	-28
Cc1ccc(-c2nnn(CC(=O)N(CC3CCCO3)C(C(=O)NC3CCCC3)c3ccc(F)cc3)n2)o1 (stereo unspecified)	0	80*	0	5
COc1cccc(-c2cc(N)nn2C(=O)Nc2ccc(Cl)cc2)c1	0	95*	-1	10
O=c1[nH]c(CSc2ncc(C(F)(F)F)cc2Cl)nc2ccccc12	0	-4	-1	6
SMILES	Hsp70 act	CHOP inhibitor	S1P4 ag	S1P4 antag
O=S(=O)(c1ccc(F)cc1)N(CCO)CC(O)Cn1c2ccccc2c2ccccc21 (stereo unspecified)	0	73*	-1	-10
COc1cc(/C=C2\CC/C(=C\c3cc(OC)c(OC)c(OC)c3)C2=O)cc(OC)c1OC	0	15	-1	-18
N=c1c2c(-c3ccccc3)c(-c3ccccc3)n(Cc3ccco3)c2ncn1Cc1ccccc1	0	85*	1	13
COc1ccc(OC)c(CN2CCN(CCc3ccccc3)C(CCO)C2)c1 (stereo unspecified)	0	3	0	-3
O=c1c2ccccc2cnn1-c1nc2ccccc2[nH]1	-1	93*	1	-14
CCOC(=O)c1c(C)[nH]c(C(=O)CSc2nc(C)cc(C)n2)c1C	0	45	2	-12
CC1(C)Cc2nc3oc4c(=O)n(CC(=O)Nc5ccc(Cl)cc5)cnc4c3cc2CO1	.	95*	-1	-2
CCN(CC)CC(O)Cn1c2ccccc2c2ccccc21 (stereo unspecified)	0	-17	1	-3
O=C(Nc1ccncc1)c1cccs1	0	44	0	-5

Source: PubChem
